Columns and labels:
[1] = target: Tyrosine-protein kinase Fyn (Homo sapiens) (UniProt P06241); settings: at 1 µM
[2] = target: Tyrosine-protein kinase HCK (Homo sapiens) (UniProt P08631); settings: at 0.1 µM
[3] = target: Tyrosine-protein kinase HCK (Homo sapiens) (UniProt P08631); settings: at 1 µM
[4] = target: Insulin-like growth factor 1 receptor (Homo sapiens) (UniProt P08069); settings: at 0.1 µM
[5] = target: Insulin-like growth factor 1 receptor (Homo sapiens) (UniProt P08069); settings: at 1 µM
[6] = target: Insulin receptor (Homo sapiens) (UniProt P06213); settings: at 0.1 µM
[7] = target: Insulin receptor (Homo sapiens) (UniProt P06213); settings: at 1 µM
[8] = target: Insulin receptor-related protein (Homo sapiens) (UniProt P14616); settings: at 0.1 µM
[9] = target: Insulin receptor-related protein (Homo sapiens) (UniProt P14616); settings: at 1 µM
[10] = target: T1, Tyrosine-protein kinase ITK/TSK (Homo sapiens) (UniProt Q08881); settings: at 0.1 µM;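 further: mean percent inhibition of ITK from the GSK PKIS screen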
T1 sequence (whole entry): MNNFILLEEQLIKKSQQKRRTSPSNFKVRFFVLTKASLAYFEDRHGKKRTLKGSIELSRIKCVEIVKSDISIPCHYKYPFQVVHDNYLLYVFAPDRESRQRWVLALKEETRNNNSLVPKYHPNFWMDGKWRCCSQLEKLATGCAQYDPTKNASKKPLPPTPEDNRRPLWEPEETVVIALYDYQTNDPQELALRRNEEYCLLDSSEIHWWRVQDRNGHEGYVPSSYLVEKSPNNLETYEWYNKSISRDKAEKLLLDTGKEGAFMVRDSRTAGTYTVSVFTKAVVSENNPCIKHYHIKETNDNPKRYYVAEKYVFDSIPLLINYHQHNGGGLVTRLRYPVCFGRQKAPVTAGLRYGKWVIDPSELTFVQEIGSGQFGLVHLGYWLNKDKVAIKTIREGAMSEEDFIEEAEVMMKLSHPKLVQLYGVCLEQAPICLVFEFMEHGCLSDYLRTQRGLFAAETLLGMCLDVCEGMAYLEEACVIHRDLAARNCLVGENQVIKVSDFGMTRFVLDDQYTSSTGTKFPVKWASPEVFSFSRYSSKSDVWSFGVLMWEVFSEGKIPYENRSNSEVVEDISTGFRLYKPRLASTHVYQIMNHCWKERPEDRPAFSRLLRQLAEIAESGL

Sequence of Insulin receptor-related protein (Homo sapiens) (P14616 27-742 limits assumed): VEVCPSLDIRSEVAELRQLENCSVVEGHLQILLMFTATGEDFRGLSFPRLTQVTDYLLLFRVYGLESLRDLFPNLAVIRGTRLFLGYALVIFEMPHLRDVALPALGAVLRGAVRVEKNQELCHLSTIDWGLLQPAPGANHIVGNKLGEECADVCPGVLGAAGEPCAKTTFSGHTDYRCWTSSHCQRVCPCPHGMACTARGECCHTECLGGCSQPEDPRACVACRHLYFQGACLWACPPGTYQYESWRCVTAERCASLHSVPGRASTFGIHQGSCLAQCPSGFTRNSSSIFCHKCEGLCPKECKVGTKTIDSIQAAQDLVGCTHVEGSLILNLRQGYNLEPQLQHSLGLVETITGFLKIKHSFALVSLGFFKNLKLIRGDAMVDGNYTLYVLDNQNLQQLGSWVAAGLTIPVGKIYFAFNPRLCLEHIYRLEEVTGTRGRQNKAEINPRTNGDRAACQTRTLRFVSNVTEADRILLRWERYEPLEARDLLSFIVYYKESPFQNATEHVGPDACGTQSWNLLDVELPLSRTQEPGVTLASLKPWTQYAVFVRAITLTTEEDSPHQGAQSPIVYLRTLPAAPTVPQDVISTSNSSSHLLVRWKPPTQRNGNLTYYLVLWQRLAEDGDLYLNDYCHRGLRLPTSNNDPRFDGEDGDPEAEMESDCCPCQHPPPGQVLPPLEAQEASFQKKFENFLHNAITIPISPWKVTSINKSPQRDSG
Sequence of Insulin receptor-related protein (Homo sapiens) (P14616 747-1297 limits assumed): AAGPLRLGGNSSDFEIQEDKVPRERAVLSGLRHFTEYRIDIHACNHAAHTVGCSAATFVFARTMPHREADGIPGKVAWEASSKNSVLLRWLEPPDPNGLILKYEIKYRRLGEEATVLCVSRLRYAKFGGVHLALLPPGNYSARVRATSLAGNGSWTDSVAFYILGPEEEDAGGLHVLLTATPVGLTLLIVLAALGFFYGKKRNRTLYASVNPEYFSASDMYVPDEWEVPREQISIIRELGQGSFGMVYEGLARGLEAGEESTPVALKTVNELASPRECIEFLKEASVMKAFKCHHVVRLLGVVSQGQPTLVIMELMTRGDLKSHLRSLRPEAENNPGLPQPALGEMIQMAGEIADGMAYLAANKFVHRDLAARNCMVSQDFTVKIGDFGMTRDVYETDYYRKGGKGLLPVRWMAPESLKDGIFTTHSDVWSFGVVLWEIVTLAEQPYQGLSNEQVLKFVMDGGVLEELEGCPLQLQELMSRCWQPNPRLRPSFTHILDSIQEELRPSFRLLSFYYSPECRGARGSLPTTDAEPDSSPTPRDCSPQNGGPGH
Sequence of Insulin receptor (Homo sapiens) (P06213 28-758 limits assumed): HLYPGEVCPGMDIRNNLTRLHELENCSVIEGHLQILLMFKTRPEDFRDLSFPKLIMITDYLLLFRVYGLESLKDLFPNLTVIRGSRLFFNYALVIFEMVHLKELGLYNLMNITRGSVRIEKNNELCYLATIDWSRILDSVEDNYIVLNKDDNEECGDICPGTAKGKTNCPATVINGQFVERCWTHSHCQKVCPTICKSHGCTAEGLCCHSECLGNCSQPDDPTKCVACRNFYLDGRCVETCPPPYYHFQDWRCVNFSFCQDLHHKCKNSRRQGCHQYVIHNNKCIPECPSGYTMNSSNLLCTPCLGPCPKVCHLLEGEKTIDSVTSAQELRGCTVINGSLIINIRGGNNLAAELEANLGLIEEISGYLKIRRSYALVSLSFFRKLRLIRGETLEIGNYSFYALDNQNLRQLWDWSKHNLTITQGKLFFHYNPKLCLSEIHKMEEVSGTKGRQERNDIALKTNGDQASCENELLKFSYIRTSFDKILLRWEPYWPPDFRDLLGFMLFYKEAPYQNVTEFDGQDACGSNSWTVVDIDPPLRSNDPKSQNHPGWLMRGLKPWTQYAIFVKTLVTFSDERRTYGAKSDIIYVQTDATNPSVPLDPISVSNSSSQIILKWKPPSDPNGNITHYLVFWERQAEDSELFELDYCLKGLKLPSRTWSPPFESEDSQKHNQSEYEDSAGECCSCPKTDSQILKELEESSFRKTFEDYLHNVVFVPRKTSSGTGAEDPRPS
Sequence of Insulin receptor (Homo sapiens) (P06213 763-1382 limits assumed): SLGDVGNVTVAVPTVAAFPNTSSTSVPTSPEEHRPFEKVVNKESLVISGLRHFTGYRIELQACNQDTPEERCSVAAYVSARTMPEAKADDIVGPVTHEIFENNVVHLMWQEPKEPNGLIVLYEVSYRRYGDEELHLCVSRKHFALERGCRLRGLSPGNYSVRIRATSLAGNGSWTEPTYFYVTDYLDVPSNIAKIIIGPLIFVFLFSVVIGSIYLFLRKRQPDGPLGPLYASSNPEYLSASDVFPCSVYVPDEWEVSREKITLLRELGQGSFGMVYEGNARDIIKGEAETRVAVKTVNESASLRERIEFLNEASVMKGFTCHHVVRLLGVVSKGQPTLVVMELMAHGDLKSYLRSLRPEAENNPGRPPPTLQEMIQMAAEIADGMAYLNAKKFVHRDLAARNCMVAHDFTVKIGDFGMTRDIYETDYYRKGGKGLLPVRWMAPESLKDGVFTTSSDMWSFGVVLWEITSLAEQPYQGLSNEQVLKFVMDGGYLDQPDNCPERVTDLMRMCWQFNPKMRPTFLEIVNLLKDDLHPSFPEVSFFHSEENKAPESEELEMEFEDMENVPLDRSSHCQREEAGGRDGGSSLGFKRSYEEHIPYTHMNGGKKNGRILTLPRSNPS
Sequence of Tyrosine-protein kinase HCK (Homo sapiens) (P08631 2-526 limits assumed): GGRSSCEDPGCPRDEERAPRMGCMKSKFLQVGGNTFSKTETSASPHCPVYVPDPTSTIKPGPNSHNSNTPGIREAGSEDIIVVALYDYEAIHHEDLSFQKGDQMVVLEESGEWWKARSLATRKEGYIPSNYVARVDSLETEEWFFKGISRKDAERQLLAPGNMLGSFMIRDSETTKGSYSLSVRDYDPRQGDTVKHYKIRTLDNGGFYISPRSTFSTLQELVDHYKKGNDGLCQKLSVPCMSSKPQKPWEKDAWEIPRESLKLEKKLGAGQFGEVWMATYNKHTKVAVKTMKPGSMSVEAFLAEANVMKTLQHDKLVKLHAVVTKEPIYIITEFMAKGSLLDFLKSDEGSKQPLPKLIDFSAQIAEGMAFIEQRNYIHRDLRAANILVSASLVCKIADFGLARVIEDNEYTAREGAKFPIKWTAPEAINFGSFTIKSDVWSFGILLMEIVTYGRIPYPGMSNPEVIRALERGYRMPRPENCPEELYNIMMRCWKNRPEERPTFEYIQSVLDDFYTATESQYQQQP
Sequence of Tyrosine-protein kinase Fyn (Homo sapiens) (P06241 2-537 limits assumed): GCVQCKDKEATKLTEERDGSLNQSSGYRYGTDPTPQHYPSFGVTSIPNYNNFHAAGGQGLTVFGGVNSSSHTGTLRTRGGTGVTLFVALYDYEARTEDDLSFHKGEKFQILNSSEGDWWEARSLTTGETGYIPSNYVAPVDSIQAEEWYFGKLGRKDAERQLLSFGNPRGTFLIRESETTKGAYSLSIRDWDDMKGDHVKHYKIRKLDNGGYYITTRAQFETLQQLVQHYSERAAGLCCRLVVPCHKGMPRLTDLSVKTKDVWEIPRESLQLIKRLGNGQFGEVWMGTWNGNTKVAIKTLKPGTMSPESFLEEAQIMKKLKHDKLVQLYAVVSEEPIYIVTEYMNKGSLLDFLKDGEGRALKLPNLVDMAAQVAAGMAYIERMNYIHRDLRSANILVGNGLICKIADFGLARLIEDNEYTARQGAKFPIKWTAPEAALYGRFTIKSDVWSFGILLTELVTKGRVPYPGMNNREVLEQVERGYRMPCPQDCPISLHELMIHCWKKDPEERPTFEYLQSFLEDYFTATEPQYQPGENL
Sequence of Insulin-like growth factor 1 receptor (Homo sapiens) (P08069 31-736 limits assumed): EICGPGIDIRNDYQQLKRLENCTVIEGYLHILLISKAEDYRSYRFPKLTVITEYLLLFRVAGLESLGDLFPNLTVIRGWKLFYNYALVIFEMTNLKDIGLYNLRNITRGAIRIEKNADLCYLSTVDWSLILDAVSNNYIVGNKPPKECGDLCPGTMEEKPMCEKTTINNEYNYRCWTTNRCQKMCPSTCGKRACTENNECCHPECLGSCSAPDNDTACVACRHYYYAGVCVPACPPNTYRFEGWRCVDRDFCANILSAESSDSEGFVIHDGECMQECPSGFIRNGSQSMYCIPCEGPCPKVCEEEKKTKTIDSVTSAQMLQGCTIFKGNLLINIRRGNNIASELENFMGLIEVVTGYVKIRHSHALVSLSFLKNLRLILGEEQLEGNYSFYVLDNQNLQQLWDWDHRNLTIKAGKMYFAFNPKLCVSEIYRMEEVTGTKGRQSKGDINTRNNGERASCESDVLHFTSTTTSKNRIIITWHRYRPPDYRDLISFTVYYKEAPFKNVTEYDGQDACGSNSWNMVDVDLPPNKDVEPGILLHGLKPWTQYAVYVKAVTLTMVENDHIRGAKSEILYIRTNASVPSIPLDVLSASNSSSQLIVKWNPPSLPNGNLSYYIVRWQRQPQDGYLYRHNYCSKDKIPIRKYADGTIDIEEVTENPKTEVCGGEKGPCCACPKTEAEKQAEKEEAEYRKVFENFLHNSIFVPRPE
Sequence of Insulin-like growth factor 1 receptor (Homo sapiens) (P08069 741-1367 limits assumed): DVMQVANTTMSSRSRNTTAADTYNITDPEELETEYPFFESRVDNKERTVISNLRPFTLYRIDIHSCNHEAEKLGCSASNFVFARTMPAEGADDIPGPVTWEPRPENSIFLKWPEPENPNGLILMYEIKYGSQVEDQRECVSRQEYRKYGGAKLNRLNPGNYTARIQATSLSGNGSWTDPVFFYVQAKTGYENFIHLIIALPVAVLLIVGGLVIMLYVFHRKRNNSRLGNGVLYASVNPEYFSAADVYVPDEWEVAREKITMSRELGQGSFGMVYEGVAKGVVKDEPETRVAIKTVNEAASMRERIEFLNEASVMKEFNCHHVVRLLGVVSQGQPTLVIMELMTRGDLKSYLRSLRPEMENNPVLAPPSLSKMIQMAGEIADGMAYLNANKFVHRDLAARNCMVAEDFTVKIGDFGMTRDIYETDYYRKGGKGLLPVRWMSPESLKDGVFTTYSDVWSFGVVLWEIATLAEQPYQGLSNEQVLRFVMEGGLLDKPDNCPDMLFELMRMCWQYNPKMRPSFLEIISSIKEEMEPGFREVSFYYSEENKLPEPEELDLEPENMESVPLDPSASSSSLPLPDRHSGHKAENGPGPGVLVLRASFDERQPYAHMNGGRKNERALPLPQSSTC

Row | Compound | inhibition [1] [%] | inhibition [2] [%] | inhibition [3] [%] | inhibition [4] [%] | inhibition [5] [%] | inhibition [6] [%] | inhibition [7] [%] | inhibition [8] [%] | inhibition [9] [%] | inhibition [10] [%]
1 | CC(=O)Nc1cccc(C#Cc2cncnc2Nc2ccc(OCc3cccc(F)c3)c(Cl)c2)n1 | 2.69 | -0.02 | 2.4 | -4.35 | -3.59 | -4.01 | -3.08 | -1.19 | 0 | -0.1
2 | O=C1NC(=O)C(c2cccc(Cl)c2)=C1Nc1ccc(O)c(Cl)c1 | 2.24 | 1.14 | 3.34 | -1.68 | 2.43 | 4.11 | 6.7 | 1.1 | 0.03 | 0.25
3 | CCn1c(-c2nonc2N)nc2cncc(C(=O)N3CCNCC3)c21 | 2.87 | 6.76 | 9.25 | 8.86 | 9.25 | 10.5 | 9.41 | 4.06 | 6.22 | 2.63
4 | Cn1cc(C=C2C(=O)Nc3cccnc32)c2ccccc21 | 15.4 | 6.56 | 42.1 | 1.72 | 8.98 | 3.49 | 20.1 | 0.41 | 1.8 | 2.56
5 | Nc1ncnc2occ(-c3ccc(NC(=O)Nc4cc(C(F)(F)F)cc(C(F)(F)F)c4)cc3)c12 | 10.3 | 6.07 | 27.1 | 1.24 | 7.12 | -4.81 | 6.05 | 5.56 | 2.23 | 1.65
6 | Fc1cccc(COc2ccc(Nc3ncnc4sc(-c5cccs5)cc34)cc2Cl)c1 | 5.19 | 1.68 | 3.8 | 0.38 | 0.6 | 4.85 | 3.43 | -1.46 | -0.83 | 0.84
7 | NCc1ccc(-c2nc(-c3ccc(Cl)c(O)c3)c(-c3ccncc3)[nH]2)cc1 | 31.8 | 12.9 | 55.1 | -0.62 | -0.25 | 0.74 | 2.07 | -0.06 | -1.54 | 0.2
8 | COc1ccc2cc(-c3c(-c4ccncc4)nc(-c4ccc([S+](C)[O-])cc4)n3C)ccc2c1 (stereo not given) | 2.67 | 4.09 | 6.94 | 1.13 | 0.1 | -0.81 | 3.26 | 1.09 | 1.11 | 1.06
9 | COc1cccc(-n2ncc3c(N/N=C/c4cccc(F)c4)ncnc32)c1 | 31.5 | 5.13 | 20.8 | -6.82 | -4.04 | 6.33 | 5.41 | 0.81 | 0.48 | -3.25
10 | COC(=O)Nc1nc2cc(Oc3cccc(NC(=O)Nc4cc(C(F)(F)F)ccc4F)c3)ccc2[nH]1 | 7.79 | 1.11 | 7.7 | -1.77 | -0.89 | 2.67 | 2.78 | -1.56 | -0.86 | 0.34
11 | NC(=O)c1cccc(Nc2nccc(Nc3cccc4[nH]ncc34)n2)c1 | 96.1 | 64 | 84.6 | -0.89 | 15.5 | -2.6 | 16.8 | -0.86 | 0.93 | -0.33
12 | Cc1cccc(-c2n[nH]cc2-c2ccc3ncccc3n2)n1 | 6.38 | 0.57 | 5.58 | 1.27 | -0.01 | -0.03 | 2.58 | -0.57 | -0.38 | 0.38
13 | NS(=O)(=O)c1cccc(-c2ccc3c(NC(=O)C4CC4)n[nH]c3c2)c1 | 2.4 | -0.53 | 1.86 | -0.13 | 3.51 | 3.15 | -0.25 | -2.37 | -1.21 | -0.53
14 | Cc1nnc(-c2ccc(C)c(-c3ccc(C(=O)Nc4cccc(C#N)c4)cc3)c2)o1 | 3.47 | 4.32 | 5.14 | 1.24 | 0.79 | 4.34 | 3.89 | -0.6 | 1.65 | 0.98
15 | Cc1nn(C)c2cc(N(C)c3ccnc(Nc4cccc(S(N)(=O)=O)c4)n3)ccc12 | 28.7 | 12.8 | 50.2 | 1.89 | 7.04 | 8.17 | 3.38 | 0.14 | 0.9 | 1.53
16 | Nc1nc(-c2ccccn2)c(-c2ccc3ncccc3n2)s1 | -0.24 | 2.25 | 6.89 | 3.05 | 3.2 | 2.46 | 1.2 | 2.58 | 2.92 | 1.05
17 | COc1ccc(-c2nn3ncccc3c2-c2ccnc(Nc3ccc(Cl)c(C(F)(F)F)c3)n2)cc1 | 6.37 | 1.57 | 4.58 | 0.1 | -0.08 | 3.14 | 2.37 | -1.6 | 1.11 | 0.94

Row | Compound | inhibition [1] [%] | inhibition [2] [%] | inhibition [3] [%] | inhibition [4] [%] | inhibition [5] [%] | inhibition [6] [%] | inhibition [7] [%] | inhibition [8] [%] | inhibition [9] [%] | inhibition [10] [%]
18 | O=C1NC(=O)C(c2ccc(Cl)cc2)=C1Nc1ccc(Cl)c(C(=O)O)c1 | 0.57 | 0.67 | 3.62 | 0.06 | -0.55 | 2.24 | 2.54 | -0.43 | -1.7 | -0.06
19 | Fc1cccc(COc2ccc(Nc3ncnc4cc(-c5ccc[nH]5)sc34)cc2Cl)c1 | 4.86 | 3.68 | 9.04 | -6.59 | -4.84 | 5.37 | 6 | -0.19 | 0.95 | -2.3
20 | COC(=O)Nc1nc2cc(Oc3ccc(NC(=O)Nc4cccc(C(=O)O)c4)cc3)ccc2[nH]1 | 0.19 | 0.97 | 3.15 | -3.37 | -7.4 | 2.72 | 0.58 | 1.16 | 2.82 | -2.99
21 | CS(=O)(=O)CCNCc1ccc(-c2ccc3ncnc(Nc4ccc(OCc5ccccc5)c(Cl)c4)c3c2)o1 | 9.03 | 1.16 | 5.85 | 5.19 | -0.77 | 1.79 | 1.45 | -1.48 | -1.47 | -0.01
22 | CNC(=O)c1cncc(/C=C/c2c(Cl)cccc2Cl)c1 | 15.1 | 11.6 | 44.9 | -8.06 | -3 | 3.59 | 2.79 | 2.44 | 2.34 | -1.98
23 | CC1=C(C(=O)Nc2ccc3[nH]ncc3c2)C(c2ccc(Cl)c(Cl)c2)CC(=O)N1 (stereo not given) | 2.37 | 6.21 | 7.31 | -0.16 | 1.11 | 1.45 | 1.96 | 0.58 | 1.03 | 1.18
24 | CCn1c(-c2nonc2N)nc2ccncc21 | -0.65 | 3.79 | 3.12 | -0.2 | 1.25 | 3.48 | 5.38 | -0.17 | -0.42 | 0.26
25 | Nc1ncnc2occ(-c3ccc(NC(=O)Nc4cccc(C(F)(F)F)c4)cc3)c12 | 19.9 | 12 | 48.8 | 14.6 | 15.5 | 3.28 | 10.5 | 2.2 | 5.07 | 0.99
26 | CCN1CCC(CC(=O)Nc2n[nH]c3nc(-c4cccs4)c(Br)cc23)CC1 | -1.4 | -0.44 | 0.93 | -1.09 | 1.31 | -0.61 | -1.43 | -2.33 | 0.01 | -0.21
27 | CS(=O)(=O)CCNCc1ccc(-c2ccc3ncnc(Nc4ccc(OCc5cccc(F)c5)c(C(F)(F)F)c4)c3c2)o1 | 2.37 | 5.21 | 4.98 | 0.07 | 1.69 | 5.7 | 6.44 | 3.1 | 2.55 | 1.12
28 | O=C1NC(=O)C(N2CCc3ccccc32)=C1c1ccc(Cl)cc1 | 4.67 | 8.78 | 12.7 | 2.02 | 2.75 | 6.09 | 5.24 | 2.18 | 2.1 | 1.5
29 | COc1cc(C)c(NC(=O)CN(C)C)cc1Nc1nc(Nc2cccc(F)c2C(N)=O)c2cc[nH]c2n1 | 2.42 | 4.13 | 3.71 | 93.6 | 95.5 | 99.9 | 99.9 | 90.8 | 97.7 | 1.36
30 | COc1cc2ncn(-c3cc(O[C@H](C)c4ccccc4Cl)c(C(N)=O)s3)c2cc1OC | 8.81 | 11.7 | 51.8 | 2.5 | 3.13 | 2.07 | 4.73 | 1.49 | 2.98 | 2.64
31 | N#Cc1c(NC(=O)c2cccc3ccccc23)sc2c1CCCC2 | 4.04 | 4.79 | 6.4 | 1.59 | 2.51 | 5.97 | 6.62 | 0.81 | 1.11 | 1.77
32 | COc1cc(C=NNc2ncnc3c2cnn3-c2ccccc2)ccc1O | 47.5 | 8.92 | 41.6 | 1.72 | 3.81 | 3.42 | 2.58 | 3.25 | 2.41 | 1.47
33 | COc1ccc(COc2ccc(Cc3cnc(N)nc3N)cc2OC)cc1 | 1.28 | 3.28 | 3.12 | -2.27 | -0.91 | 0.54 | -1 | 0.04 | -0.57 | 1.47
